# Measured values taken from PubChem BioAssay AID1159580 (chemical genetic matrix, 2015).
# Values joined by “and” are separate entries in the source; they are usually repeats but may differ in a detail not shown here. Equal entries are not always repeated. In all, about 5,500 compounds went through this assay and about 2,000 (36%) were called active. Not shown: some 18% with an inconclusive outcome. No stated cut-off is given here; in the data, active means normalized growth mostly below about 0.91 (no sharp cut-off); inconclusive means no clear call, values can overlap the other calls; inactive means mostly above about 0.92. The list shows a part of the results.
# Experiment: chemical genetic growth profiling, strain panel (AID 1159580);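 further: tested at 20 µM; growth read once vehicle control cultures reached saturation at 30 °C; 1 = growth at the plate median or of vehicle wells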
# Details: S. cerevisiae deletion strains, growth OD
structure (smiles),measurement,setting,value
CC1=CC2C(CC1=O)C(C)=CCC2C(C)C (stereo unspecified),normalized growth,"locus YAL021C, strain ccr4, stronger effect = lower value",1.02 (inactive)
same,normalized growth,"locus YAL026C, strain drs2, stronger effect = lower value",0.996 (inactive)
same,normalized growth,"locus YAL030W, strain snc1, stronger effect = lower value",1 (inactive)
same,normalized growth,"locus YBL061C, strain skt5, stronger effect = lower value",1.02 (inactive)
same,normalized growth,"locus YBR009C, strain hhf1, stronger effect = lower value",0.98 (inactive)
same,normalized growth,"locus YBR021W, strain FUR4, stronger effect = lower value",0.923 (inactive)
same,normalized growth,"locus YBR023C, strain chs3, stronger effect = lower value",0.992 (inactive)
same,normalized growth,"locus YBR171W, strain sec66, stronger effect = lower value",1 (inactive)
same,normalized growth,"locus YBR229C, strain ROT2, stronger effect = lower value",1.01 (inactive)
same,normalized growth,"locus YBR231C, strain swc5, stronger effect = lower value",0.998 (inactive)
same,normalized growth,"locus YBR279W, strain paf1, stronger effect = lower value",1 (inactive)
same,normalized growth,"locus YCL011C, strain gbp2, stronger effect = lower value",1.01 (inactive)
same,normalized growth,"locus YCL016C, strain dcc1, stronger effect = lower value",1.01 (inactive)
same,normalized growth,"locus YCL029C, strain bik1, stronger effect = lower value",0.976 (inactive)
same,normalized growth,"locus YCL061C, strain MRC1, stronger effect = lower value",0.991 (inactive)
same,normalized growth,"locus YCL069W, strain vba3, stronger effect = lower value",1.01 (inactive)
same,normalized growth,"locus YCR088W, strain abp1, stronger effect = lower value",1 (inactive)
same,normalized growth,"locus YDL005C, strain med2, stronger effect = lower value",1.02 (inactive)
same,normalized growth,"locus YDL035C, strain GPR1, stronger effect = lower value",0.96 (inactive)
same,normalized growth,"locus YDL040C, strain nat1, stronger effect = lower value",1.01 (inactive)
same,normalized growth,"locus YDL074C, strain BRE1, stronger effect = lower value",0.902 (inactive)
same,normalized growth,"locus YDL101C, strain DUN1, stronger effect = lower value",0.966 (inactive)
same,normalized growth,"locus YDL185W, strain tfp1, stronger effect = lower value",0.83 (active)
same,normalized growth,"locus YDL192W, strain arf1, stronger effect = lower value",0.769 (active)
same,normalized growth,"locus YDR001C, strain nth1, stronger effect = lower value",0.996 (inactive)
same,normalized growth,"locus YDR069C, strain doa4, stronger effect = lower value",1.02 (inactive)
same,normalized growth,"locus YDR101C, strain arx1, stronger effect = lower value",0.929 (inactive)
same,normalized growth,"locus YDR137W, strain rgp1, stronger effect = lower value",0.896 (inactive)
same,normalized growth,"locus YDR159W, strain sac3, stronger effect = lower value",1.01 (inactive)
same,normalized growth,"locus YDR162C, strain NBP2, stronger effect = lower value",0.92 (inactive)
same,normalized growth,"locus YDR195W, strain ref2",0.977 (inactive)
same,normalized growth,"locus YDR297W, strain sur2, stronger effect = lower value",1.02 (inactive)
same,normalized growth,"locus YDR318W, strain mcm21, stronger effect = lower value",0.946 (inactive)
same,normalized growth,"locus YDR334W, strain swr1, stronger effect = lower value",1.01 (inactive)
same,normalized growth,"locus YDR335W, strain msn5, stronger effect = lower value",1.01 (inactive)
same,normalized growth,"locus YDR388W, stronger effect = lower value",0.987 (inactive)
same,normalized growth,"locus YDR392W, strain spt3, stronger effect = lower value",0.594 (active)
same,normalized growth,"locus YDR502C, strain sam2, stronger effect = lower value",0.895 (active)
same,normalized growth,"locus YEL003W, strain gim4, stronger effect = lower value",1.02 (inactive)
same,normalized growth,"locus YEL037C, strain rad23, stronger effect = lower value",0.997 (inactive)
same,normalized growth,"locus YEL061C, strain CIN8 (second series), stronger effect = lower value",1.01 (inactive)
same,normalized growth,"locus YEL061C, strain CIN8, stronger effect = lower value",0.911 (active)
same,normalized growth,"locus YER015W, strain faa2, stronger effect = lower value",1 (inactive)
same,normalized growth,"locus YER016W, strain bim1, stronger effect = lower value",1.01 (inactive)
same,normalized growth,"locus YER110C, stronger effect = lower value",1.01 (inactive)
same,normalized growth,"locus YER111C, strain swi4, stronger effect = lower value",0.996 (inactive)
same,normalized growth,"locus YER155C, strain BEM2 (second series), stronger effect = lower value",0.98 (inactive)
same,normalized growth,"locus YER155C, strain BEM2, stronger effect = lower value",0.948 (inactive)
same,normalized growth,"locus YER167W, strain BCK2, stronger effect = lower value",0.937 (inactive)
same,normalized growth,"locus YFR010W, strain ubp6, stronger effect = lower value",1 (inactive)
same,normalized growth,"locus YGL078C, strain dbp3, stronger effect = lower value",0.943 (inactive)
same,normalized growth,"locus YGL086W, strain mad1, stronger effect = lower value",0.888 (active)
same,normalized growth,"locus YGL167C, strain pmr1, stronger effect = lower value",1.01 (inactive)
same,normalized growth,"locus YGL173C, strain kem1, stronger effect = lower value",1.01 (inactive)
same,normalized growth,"locus YGL227W, strain vid30, stronger effect = lower value",1.01 (inactive)
same,normalized growth,"locus YGL240W, strain doc1, stronger effect = lower value",0.998 (inactive)
same,normalized growth,"locus YGL248W, strain PDE1, stronger effect = lower value",0.952 (inactive)
same,normalized growth,"locus YGL253W, strain hxk2, stronger effect = lower value",1 (inactive)
same,normalized growth,"locus YGR135W, strain pre9, stronger effect = lower value",0.881 (active)
same,normalized growth,"locus YGR252W, strain gcn5, stronger effect = lower value",0.972 (inactive)
same,normalized growth,"locus YHR013C, strain ard1, stronger effect = lower value",1.03 (inactive)
same,normalized growth,"locus YHR027C, strain rpn1, stronger effect = lower value",1.01 (inactive)
same,normalized growth,"locus YHR030C, strain SLT2, stronger effect = lower value",0.905 (active) and 0.973 (inactive)
same,normalized growth,"locus YHR079C, strain IRE1 (second series), stronger effect = lower value",0.989 (inactive)
same,normalized growth,"locus YHR079C, strain IRE1, stronger effect = lower value",0.96 (inactive)
same,normalized growth,"locus YHR094C, strain hxt1, stronger effect = lower value",0.989 (inactive)
same,normalized growth,"locus YHR129C, strain ARP1, stronger effect = lower value",0.95 (inactive)
same,normalized growth,"locus YHR142W, strain chs7, stronger effect = lower value",0.981 (inactive)
same,normalized growth,"locus YHR200W, strain rpn10, stronger effect = lower value",0.968 (inactive)
same,normalized growth,"locus YIL066C, strain RNR3, stronger effect = lower value",0.9 (inactive)
same,normalized growth,"locus YIL073C, strain SPO22, stronger effect = lower value",0.91 (inactive)
same,normalized growth,"locus YIL125W, strain kgd1, stronger effect = lower value",0.934 (inactive)
same,normalized growth,"locus YIR030C, strain dcg1, stronger effect = lower value",0.979 (inactive)
same,normalized growth,"locus YJL092W, strain hpr5, stronger effect = lower value",0.998 (inactive)
same,normalized growth,"locus YJL095W, strain BCK1 (second series), stronger effect = lower value",1.01 (inactive)
same,normalized growth,"locus YJL095W, strain BCK1, stronger effect = lower value",0.808 (inactive) and 0.979 (inactive)
same,normalized growth,"locus YJL115W, strain asf1, stronger effect = lower value",1.01 (inactive)
same,normalized growth,"locus YJL129C, strain trk1, stronger effect = lower value",1 (inactive)
same,normalized growth,"locus YJL134W, strain LCB3, stronger effect = lower value",1.02 (inactive)
same,normalized growth,"locus YJL154C, strain vps35, stronger effect = lower value",1.01 (inactive)
same,normalized growth,"locus YJL164C, strain tpk1, stronger effect = lower value",0.994 (inactive)
same,normalized growth,"locus YJL166W, strain qcr8, stronger effect = lower value",0.978 (inactive)
same,normalized growth,"locus YJL168C, strain set2, stronger effect = lower value",0.978 (inactive)
same,normalized growth,"locus YJL187C, strain SWE1 (second series), stronger effect = lower value",0.971 (inactive)
same,normalized growth,"locus YJL187C, strain SWE1, stronger effect = lower value",1 (inactive)
same,normalized growth,"locus YJR043C, strain POL32, stronger effect = lower value",0.98 (inactive)
